Test results from ChEMBL document CHEMBL3988442, “University of Dundee, Small-Polar-MMV Screening Library” (2021).
For part of these data: Entries with a potency or affinity are not part of this list.

How the values were obtained:
Design in all cases: scale not given: direction of the effect not stated beside the values
[1] = target: Protein translocase subunit SecA (Escherichia coli (strain K12)) (UniProt P10408); assay: Assay to Identify E. coli SecA ATPase Inhibitors; assay type: functional; conditions: 30 µM
Protein translocase subunit SecA (Escherichia coli (strain K12)), sequence (P10408 whole entry): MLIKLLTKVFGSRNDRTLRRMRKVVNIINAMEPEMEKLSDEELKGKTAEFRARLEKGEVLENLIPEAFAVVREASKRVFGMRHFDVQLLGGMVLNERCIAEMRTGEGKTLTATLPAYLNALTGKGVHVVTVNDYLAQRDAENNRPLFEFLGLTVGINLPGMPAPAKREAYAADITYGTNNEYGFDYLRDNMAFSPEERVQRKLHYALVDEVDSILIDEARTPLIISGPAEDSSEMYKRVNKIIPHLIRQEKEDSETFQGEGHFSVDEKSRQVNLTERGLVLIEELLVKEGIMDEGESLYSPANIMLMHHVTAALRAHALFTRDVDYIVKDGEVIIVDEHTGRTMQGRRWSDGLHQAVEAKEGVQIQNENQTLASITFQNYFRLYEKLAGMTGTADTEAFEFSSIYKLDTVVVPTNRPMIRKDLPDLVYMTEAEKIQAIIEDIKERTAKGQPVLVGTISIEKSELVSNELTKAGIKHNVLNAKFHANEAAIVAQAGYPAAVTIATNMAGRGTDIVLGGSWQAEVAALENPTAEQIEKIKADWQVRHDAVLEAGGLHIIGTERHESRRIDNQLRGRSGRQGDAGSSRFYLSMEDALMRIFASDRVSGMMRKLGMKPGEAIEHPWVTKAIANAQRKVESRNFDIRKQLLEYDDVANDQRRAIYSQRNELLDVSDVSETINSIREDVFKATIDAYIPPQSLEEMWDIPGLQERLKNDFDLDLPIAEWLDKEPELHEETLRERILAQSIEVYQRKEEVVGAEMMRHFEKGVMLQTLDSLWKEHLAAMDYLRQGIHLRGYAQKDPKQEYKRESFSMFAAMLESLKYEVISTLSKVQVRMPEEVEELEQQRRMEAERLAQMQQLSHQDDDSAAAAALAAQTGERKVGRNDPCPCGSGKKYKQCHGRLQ

[2] = target: T1, Ubiquitin-activating enzyme e1, putative (Leishmania donovani (strain BPK282A1)) (UniProt E9BSI1); assay: Leishmania donovani Ubiquitin Activating Enzyme (LdE1); assay type: functional; conditions: 30 µM
T1 sequence (whole entry): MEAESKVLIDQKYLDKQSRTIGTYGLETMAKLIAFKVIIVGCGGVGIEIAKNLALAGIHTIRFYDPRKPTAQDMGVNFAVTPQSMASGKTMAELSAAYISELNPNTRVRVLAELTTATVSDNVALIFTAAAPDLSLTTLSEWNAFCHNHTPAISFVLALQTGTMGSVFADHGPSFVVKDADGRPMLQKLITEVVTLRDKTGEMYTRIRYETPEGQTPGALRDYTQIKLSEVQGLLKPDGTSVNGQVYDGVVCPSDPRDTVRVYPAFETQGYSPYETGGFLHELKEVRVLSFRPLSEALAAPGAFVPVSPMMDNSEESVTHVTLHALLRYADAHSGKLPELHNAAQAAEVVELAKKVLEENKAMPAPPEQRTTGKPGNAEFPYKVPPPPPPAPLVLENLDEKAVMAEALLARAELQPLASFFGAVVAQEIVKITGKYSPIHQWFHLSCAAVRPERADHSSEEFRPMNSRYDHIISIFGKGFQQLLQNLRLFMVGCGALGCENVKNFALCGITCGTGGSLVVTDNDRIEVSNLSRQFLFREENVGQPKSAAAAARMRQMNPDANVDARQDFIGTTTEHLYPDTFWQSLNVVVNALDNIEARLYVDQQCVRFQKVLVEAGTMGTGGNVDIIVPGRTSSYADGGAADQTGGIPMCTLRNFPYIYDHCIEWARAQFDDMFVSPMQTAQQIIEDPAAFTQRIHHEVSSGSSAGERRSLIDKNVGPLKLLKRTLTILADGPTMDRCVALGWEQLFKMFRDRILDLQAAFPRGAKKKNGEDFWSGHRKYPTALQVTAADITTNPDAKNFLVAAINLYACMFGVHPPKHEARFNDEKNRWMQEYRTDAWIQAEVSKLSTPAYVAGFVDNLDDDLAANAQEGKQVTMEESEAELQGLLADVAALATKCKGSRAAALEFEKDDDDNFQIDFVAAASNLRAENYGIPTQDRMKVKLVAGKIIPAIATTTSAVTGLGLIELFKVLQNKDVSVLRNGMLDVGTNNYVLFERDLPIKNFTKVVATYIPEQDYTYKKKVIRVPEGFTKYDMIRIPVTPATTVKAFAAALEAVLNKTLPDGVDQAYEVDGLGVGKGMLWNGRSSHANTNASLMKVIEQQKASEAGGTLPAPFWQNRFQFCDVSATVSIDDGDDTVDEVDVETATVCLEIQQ

[3] = target: AMP-activated protein kinase, AMPK (Homo sapiens) (UniProt P54646+O43741+P54619+Q9UGJ0+Q9Y478+Q13131+Q9UGI9); assay: AMP-dependent Kinase enzyme assay. An in vitro enzyme assay that detects ADP turnover that is directly proportional to AMPK activity. This uses naive AMPK that is activated during the assay with MK-8722; assay type: functional; conditions: 30 µM
[4] = target: Sialic acid-binding Ig-like lectin 9 (Homo sapiens) (UniProt Q9Y336); assay: Hs-Siglec9 ALPHAscreen SOP 20170721; conditions: 10 µM
Sialic acid-binding Ig-like lectin 9 (Homo sapiens), sequence (Q9Y336 whole entry): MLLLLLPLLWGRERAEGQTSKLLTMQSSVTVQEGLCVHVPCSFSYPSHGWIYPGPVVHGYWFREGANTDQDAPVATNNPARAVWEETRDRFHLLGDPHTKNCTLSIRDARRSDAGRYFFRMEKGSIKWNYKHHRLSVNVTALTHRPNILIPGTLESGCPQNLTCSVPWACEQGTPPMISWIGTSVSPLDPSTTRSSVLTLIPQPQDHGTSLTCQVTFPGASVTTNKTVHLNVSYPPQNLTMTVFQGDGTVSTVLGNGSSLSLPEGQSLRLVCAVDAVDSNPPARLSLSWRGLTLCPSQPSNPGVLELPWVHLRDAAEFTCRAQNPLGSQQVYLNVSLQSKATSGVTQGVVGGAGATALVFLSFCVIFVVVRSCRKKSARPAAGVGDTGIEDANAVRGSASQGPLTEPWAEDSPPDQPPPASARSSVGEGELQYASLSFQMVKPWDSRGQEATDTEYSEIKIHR

[5] = system: Trypanosoma cruzi; assay: Trypanosoma cruzi phosphomannomutase and mannose-1-phosphate guanylyltransferase assay; assay type: functional; conditions: 10 µM
[6] = target: T2, Arginase-2, mitochondrial (Homo sapiens) (UniProt P78540); assay: in vitro enzyme assay to detect the production of urea directly proportional to the activity of Arginase II; assay type: functional; conditions: 33.3 µM; note: in the data most compounds retested in dose-response had high values
T2 sequence (whole entry): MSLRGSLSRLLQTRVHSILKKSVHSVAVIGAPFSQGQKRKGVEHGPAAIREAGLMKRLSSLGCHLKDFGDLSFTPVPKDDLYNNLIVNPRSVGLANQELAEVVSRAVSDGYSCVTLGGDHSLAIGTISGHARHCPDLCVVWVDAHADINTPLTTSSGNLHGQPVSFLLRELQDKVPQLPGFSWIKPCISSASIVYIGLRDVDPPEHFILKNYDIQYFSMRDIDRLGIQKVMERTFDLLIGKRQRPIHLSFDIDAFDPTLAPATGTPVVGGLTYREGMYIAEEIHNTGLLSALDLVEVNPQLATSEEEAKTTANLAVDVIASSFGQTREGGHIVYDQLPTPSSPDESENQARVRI

[7] = target: T3, Proteasome subunit beta (Trypanosoma cruzi) (UniProt O96673); assay: Trypanosoma cruzi proteasome chymotrypsin-like activity (TcProtChymo) assay.; note: in the data most compounds retested in dose-response had high values; assay type: functional; conditions: 9.37 µM
T3 sequence (whole entry): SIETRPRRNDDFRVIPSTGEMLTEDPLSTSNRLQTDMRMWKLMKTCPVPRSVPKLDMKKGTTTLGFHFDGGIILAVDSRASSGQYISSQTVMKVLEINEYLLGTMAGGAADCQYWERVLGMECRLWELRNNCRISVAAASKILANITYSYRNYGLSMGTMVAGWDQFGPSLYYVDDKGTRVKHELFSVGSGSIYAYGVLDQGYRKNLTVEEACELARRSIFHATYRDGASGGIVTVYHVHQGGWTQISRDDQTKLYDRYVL

[8] = species: Homo sapiens; assay: To identify inhibition of the IFN signalling (Jak-Stat) pathway via expression of an eGFP reporter gene under the control of an IFN-stimulated response element (ISRE) containing MxA promoter.; assay type: functional; conditions: 30 µM
[9] = target: T4, Tyrosyl-tRNA synthetase, putative (Trypanosoma cruzi (strain CL Brener)) (UniProt Q4DSP6); assay: Trypanosoma cruzi tyrosyl tRNA synthetase (TcYRS) _High Tyrosine SOP; assay type: functional; conditions: 30 µM; note: in the data most compounds retested in dose-response had high values
T4 sequence (whole entry): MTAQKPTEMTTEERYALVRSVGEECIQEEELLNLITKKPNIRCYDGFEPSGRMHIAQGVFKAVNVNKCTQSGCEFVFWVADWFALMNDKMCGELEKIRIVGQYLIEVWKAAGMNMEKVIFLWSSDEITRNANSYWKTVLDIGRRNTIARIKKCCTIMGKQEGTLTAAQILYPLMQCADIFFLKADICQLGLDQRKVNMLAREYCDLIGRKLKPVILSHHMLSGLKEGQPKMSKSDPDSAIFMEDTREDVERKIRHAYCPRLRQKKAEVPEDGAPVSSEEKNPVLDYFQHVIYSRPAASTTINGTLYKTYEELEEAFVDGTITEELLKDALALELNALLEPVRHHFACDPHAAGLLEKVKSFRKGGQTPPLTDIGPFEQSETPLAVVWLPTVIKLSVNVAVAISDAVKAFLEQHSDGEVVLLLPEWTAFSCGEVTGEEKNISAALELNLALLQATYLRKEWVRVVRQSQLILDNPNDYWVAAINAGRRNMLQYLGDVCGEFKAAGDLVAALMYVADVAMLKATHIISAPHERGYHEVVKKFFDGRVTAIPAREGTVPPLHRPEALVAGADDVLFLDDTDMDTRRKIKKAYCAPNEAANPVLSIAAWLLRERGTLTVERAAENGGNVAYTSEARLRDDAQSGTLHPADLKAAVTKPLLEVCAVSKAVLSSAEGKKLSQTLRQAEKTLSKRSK

[10] = target: T4, Tyrosyl-tRNA synthetase, putative (Trypanosoma cruzi (strain CL Brener)); assay: Trypanosoma cruzi tyrosyl tRNA synthetase (TcYRS) SOP; assay type: functional; conditions: 30 µM
[11] = target: Chromo domain-containing protein 1 (Saccharomyces cerevisiae (strain ATCC 204508 / S288c) (Baker's yeast)) (UniProt P32657); assay: ScCHD-1 Enzyme Inhibition Assay; assay type: functional; conditions: 30 µM; note: in the data most compounds retested in dose-response had high values
Chromo domain-containing protein 1 (Saccharomyces cerevisiae (strain ATCC 204508 / S288c) (Baker's yeast)), sequence (P32657 whole entry, the tested form may be a part): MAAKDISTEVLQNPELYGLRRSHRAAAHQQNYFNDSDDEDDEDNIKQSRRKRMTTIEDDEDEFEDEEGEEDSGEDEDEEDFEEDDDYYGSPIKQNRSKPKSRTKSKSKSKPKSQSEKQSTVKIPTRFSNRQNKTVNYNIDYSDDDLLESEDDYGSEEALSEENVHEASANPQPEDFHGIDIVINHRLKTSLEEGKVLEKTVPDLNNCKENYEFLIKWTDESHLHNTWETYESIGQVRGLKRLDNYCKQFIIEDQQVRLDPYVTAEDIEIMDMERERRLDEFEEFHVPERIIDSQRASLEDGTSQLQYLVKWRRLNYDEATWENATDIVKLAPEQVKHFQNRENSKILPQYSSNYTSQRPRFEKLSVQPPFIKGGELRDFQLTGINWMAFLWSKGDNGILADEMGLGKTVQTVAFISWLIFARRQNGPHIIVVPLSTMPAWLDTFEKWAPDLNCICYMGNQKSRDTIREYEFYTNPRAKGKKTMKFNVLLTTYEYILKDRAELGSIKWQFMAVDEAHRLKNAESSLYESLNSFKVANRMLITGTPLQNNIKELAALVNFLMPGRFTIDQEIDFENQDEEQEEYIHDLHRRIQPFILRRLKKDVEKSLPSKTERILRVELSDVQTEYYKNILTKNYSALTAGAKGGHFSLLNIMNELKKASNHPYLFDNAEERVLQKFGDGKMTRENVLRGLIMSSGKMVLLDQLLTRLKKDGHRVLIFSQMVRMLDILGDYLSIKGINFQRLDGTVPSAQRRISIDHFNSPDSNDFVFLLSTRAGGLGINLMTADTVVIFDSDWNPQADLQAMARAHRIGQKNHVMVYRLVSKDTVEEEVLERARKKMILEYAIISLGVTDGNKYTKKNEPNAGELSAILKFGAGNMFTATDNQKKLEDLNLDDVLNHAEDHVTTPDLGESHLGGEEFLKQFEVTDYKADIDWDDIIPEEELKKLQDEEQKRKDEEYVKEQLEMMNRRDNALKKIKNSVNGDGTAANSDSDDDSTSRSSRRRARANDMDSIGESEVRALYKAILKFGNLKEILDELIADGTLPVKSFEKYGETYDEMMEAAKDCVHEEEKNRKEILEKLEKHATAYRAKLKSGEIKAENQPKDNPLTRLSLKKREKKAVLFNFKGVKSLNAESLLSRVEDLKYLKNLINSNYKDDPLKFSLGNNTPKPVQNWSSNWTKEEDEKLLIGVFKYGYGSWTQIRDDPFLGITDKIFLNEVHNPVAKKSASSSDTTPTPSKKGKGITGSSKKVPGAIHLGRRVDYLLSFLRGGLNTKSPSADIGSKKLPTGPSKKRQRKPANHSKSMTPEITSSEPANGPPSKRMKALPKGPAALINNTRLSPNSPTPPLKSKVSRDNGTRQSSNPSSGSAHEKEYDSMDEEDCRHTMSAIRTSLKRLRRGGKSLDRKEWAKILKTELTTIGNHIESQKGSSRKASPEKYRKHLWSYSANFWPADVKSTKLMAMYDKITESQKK

Row | SMILES | Percent Effect [1] [%] | Percent Effect [2] [%] | Percent Effect [3] [%] | Percent Effect [4] [%] | Percent Effect [5] [%] | Percent Effect [6] [%] | Percent Effect [7] [%] | Percent Effect [8] [%] | Percent Effect [9] [%] | Percent Effect [10] [%] | Percent Effect [11] [%]
1 | CC(C)(C)c1cnc(CN2CCC[C@H]2CO)o1 | -1.75 | -5.2 | 4.08 | 12.3 | 5.62 | -0.712 | -1.01 | -3.74 | 7.77 | 9.76 | -5.64
2 | CCn1nccc1CNC(=O)C(C)n1cc2c(n1)c(C)nn2C (stereo unspecified) | -5.47 | 20 | -7.37 | 0.228 | 0.197 | -11.4 | 10.5 | 2.05 | 5.29 | 12.8 | -12.4
3 | O=C([C@H]1CCCO1)N1CCCC2(CCN(Cc3ccncc3)C2=O)C1 (stereo partly specified) | -1.19 | 10.4 | 3.88 | -8.92 | -7.79 | 7.1 | 11.3 | 31.4 | 3.17 | 6.41 | -8.64
4 | COC(=O)c1cc(OCC2CCC2)cc(C(=O)N[C@@H]2CNCC[C@H]2O)c1 | -7.97 | 0 | -18.2 | 10.2 | -0.392 | -2.73 | 4.44 | 36 | 0 | 0 | -7.21
5 | Cc1ccc(NC(=O)c2n[nH]c(-n3cnnc3)n2)cc1C | -5.16 | 9.33 | -5.75 | -2.63 | 4.32 | 21.6 | -10.7 | -2.17 | 8.47 | 10.3 | -18.6
6 | CCc1ncncc1C(=O)N1CCN(Cc2ccco2)CC1 | -3.87 | 0 | 2.99 | -2.08 | -4.2 | 3.24 | 0.592 | 4.36 | -3.45 | -11.1 | 2.25
7 | O=C(CCC(=O)N1CCCC1c1cccs1)N1CCc2sccc2C1 (stereo unspecified) | 1.64 | -8.11 | -5.22 | 4.27 | 5 | -1.6 | 3.42 | 19.6 | 3.45 | 3.7 | -5.21
8 | Cc1cc(C[C@@H]2CCC[C@H]2NCc2cc(C)c(O)c(C)c2)on1 | 0.891 | 9.46 | 18.3 | -0.421 | -9.88 | -0.232 | 15.1 | 41.8 | 0 | 9.09 | -12.1
9 | CC(C)OCCCN1CCCC(c2nc3ccccc3n2C(C)C)C1 (stereo unspecified) | -2.17 | 13.5 | -7.28 | -1.96 | 3.32 | 32.9 | 15 | 22.4 | 9.9 | 13.4 | 6.88
10 | Cc1nnc(CN2CCN(CC(O)c3cccc(F)c3)CC2)n1C (stereo unspecified) | -3.94 | 15.6 | -3.28 | 3.58 | 2.64 | 0.632 | 8.33 | 14 | 3.81 | 11.8 | -20.7
11 | CCN1CCN(c2ncc(-c3cc(C)no3)c(-c3ccoc3C)n2)CC1 | -4.09 | 12.2 | 5 | 3.93 | 1.98 | -3.48 | 6.4 | -1.91 | 2.15 | 6.49 | -24.9
12 | COCCC(=O)N1CCC2(COCc3cnc(N4CCOCC4)nc32)C1 (stereo unspecified) | -4.87 | 10.7 | 18.4 | -1.98 | -5.51 | 2.1 | 8.02 | 11.9 | 0 | 6.41 | -0.906
13 | O=C(NCCCn1cncn1)NCC(c1ccccc1)N1CCCC1 (stereo unspecified) | -4.8 | 2.6 | -5.77 | -8.15 | 5.58 | -2.32 | 14.6 | 6.64 | 3.81 | 2.35 | -23.6
14 | Cc1oncc1C(=O)N1CCC2(CC1)CC(c1ccccc1)C(=O)N2C (stereo unspecified) | -3.51 | -16 | -4.85 | 1.07 | 3.28 | -47.1 | 7.69 | -5.26 | -37.5 | -62.5 | -5.13
15 | CCOc1ccc(-n2nnc(C(=O)O)c2-c2ccccn2)cc1 | -1.24 | 7.89 | 4.82 | -2.3 | 0.487 | 0 | 29.2 | 5.63 | 3.19 | 13 | -4.17
16 | COCCN1C(=O)CC(N2CCN(c3ccc(OC)cc3)CC2)C1=O (stereo unspecified) | 1.03 | 6.94 | 1.7 | 4.19 | 4.37 | 13.7 | 16.8 | -7.93 | 8.42 | 15.4 | -3.31
17 | COCCN1CCN(CCCS(C)(=O)=O)CC1C (stereo unspecified) | -5.52 | 21.6 | -8.32 | 7.36 | 9.56 | 0.924 | 9.16 | 4.15 | 9.9 | 28.1 | 52
18 | Cc1cc(CN2CCN(c3ccc4nncn4n3)C(C)C2)no1 (stereo unspecified) | -6.67 | 20.8 | -6.96 | 14.4 | 5.8 | 4.63 | 11.2 | 19.6 | 9.71 | 21.9 | -10.9
19 | CN(C)S(=O)(=O)N1CCN(c2nccc(C(F)(F)F)n2)CC1 | -2.09 | 5.48 | 8.09 | 4.91 | 7.64 | 0.909 | 10.5 | 9.93 | 5.38 | 12.5 | -3.75
20 | CCCN(CC1COc2ccccc2O1)C(=O)CCn1cncn1 (stereo unspecified) | -3.98 | 13.2 | -1.36 | -1.88 | -1.5 | -0.383 | 8.52 | 0.478 | 7.35 | 17.1 | -2.23
21 | OCCn1cc(CN2CCN(CCOc3ccccc3F)CC2)cn1 | -9.62 | 0 | 7.1 | 3.17 | -5.48 | 2.03 | 4.49 | 11.7 | -2.97 | -8.54 | 11.3
